# Screening results from PubChem BioAssay.
# Sampled rows, rich in hits. Any-hit rate of the full collection: about 19%.
# TDP1 block = TDP1 (human) enzyme inhibition; Q9NUW8; Potency, µM (series often up to 130 µM), for inactives: at the top dose activity change, negative = inhibition, hits mostly inhibitors; recombinant TDP1, AlphaScreen DNA substrate cleavage; 0.28% of 350,000 active; note: potency is the fitted concentration of half-maximal effect; nearly all actives have a fitted effect of over 40% in size
# Target sequence (Q9NUW8 whole entry, looked up): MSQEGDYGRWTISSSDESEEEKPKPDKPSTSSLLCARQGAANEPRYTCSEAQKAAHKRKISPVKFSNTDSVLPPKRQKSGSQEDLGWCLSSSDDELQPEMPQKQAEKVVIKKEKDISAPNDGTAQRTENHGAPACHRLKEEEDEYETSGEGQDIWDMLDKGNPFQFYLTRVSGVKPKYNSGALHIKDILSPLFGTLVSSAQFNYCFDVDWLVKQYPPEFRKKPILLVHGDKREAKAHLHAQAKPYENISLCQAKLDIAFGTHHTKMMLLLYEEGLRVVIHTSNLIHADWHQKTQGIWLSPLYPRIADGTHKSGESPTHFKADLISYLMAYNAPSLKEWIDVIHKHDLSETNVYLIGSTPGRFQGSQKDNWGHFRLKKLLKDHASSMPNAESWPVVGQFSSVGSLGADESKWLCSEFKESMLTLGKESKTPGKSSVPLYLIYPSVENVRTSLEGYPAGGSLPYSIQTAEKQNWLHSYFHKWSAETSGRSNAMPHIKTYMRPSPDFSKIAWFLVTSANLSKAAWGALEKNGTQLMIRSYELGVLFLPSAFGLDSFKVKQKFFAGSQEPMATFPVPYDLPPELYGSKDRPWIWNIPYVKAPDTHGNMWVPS
#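 Enzyme-compound mixtures sat 15 min at room temperature, followed by a 5 min reaction with 15 nM final substrate and 10 min with AlphaScreen beads. Recombinant human Tdp1 was used at 1 nM final.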
# DT40 TDP1 no CPT = qHTS for Inhibitors of human tyrosyl-DNA phosphodiesterase 1 (TDP1): qHTS in cells in absence of CPT | Potency, µM (doses to about 46.2 µM), without a hit: at the highest dose activity change, negative = growth inhibition, hits mostly inhibitors | 15% of 420,000 active | AID 686978, 2013 | DT40 Tdp1-/- hTDP1 cells, no CPT, ATP luminescence, 48 h; note: potency is the fitted concentration of half-maximal effect; nearly all actives have a fitted effect of over 55% in size
#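 A cellular qHTS used chicken DT40 cells lacking endogenous Tdp1 but carrying stably transfected human TDP1. Compounds were applied without camptothecin, and cell growth kinetics were judged by ATP-dependent luminescence after ≥48 hr.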
# Giardia killer = Giardia lamblia killing; 0.15% of 340,000 active; activity change, % at 7.66 µM, hits read low; Giardia lamblia trophozoite viability; in the data active = activity change below about -80%; inconclusive = between about -30% and that limit;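 note: parasites exposed to compound for two days anaerobically before the ATP read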
#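 Giardia trophozoites, 100 cells per well, were exposed to compounds for 48 hrs at 37 deg C under anaerobic conditions; viability was then read as ATP content by bioluminescence after 15-30 min at room temperature.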
# ELG1 DNA repair = ELG1-dependent DNA repair inhibition. HEK293T ELG1-luciferase reporter, luminescence, 16 h; DNA damage induced by 5-fluorouridine. Potency, µM (titrated, usually from 46.1 µM), without a hit: at the top dose activity change, negative = inhibition, hits mostly inhibitors. 2.3% of 330,000 active; note: potency is the fitted concentration of half-maximal effect; nearly all actives have a fitted effect of over 55% in size
#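 Reporter activity after DNA damage by 5-fluorouridine is monitored. Compound-treated cells incubate 16 hr at 37 °C, then ONE-Glo is added for 30 min before luminescence reading.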
# DT40 TDP1 CPT = growth inhibition of DT40 Tdp1-/-;hTDP1 cells with camptothecin (screen for TDP1 inhibitors). chicken DT40 Tdp1-/-;hTDP1 cells + 20 nM CPT, ATP luminescence, 48 h. Potency, µM (top dose mostly 46.2 µM), inactives show at the highest dose activity change, negative = growth inhibition, actives largely listed as inhibitors. 12% of 420,000 active; note: potency is the fitted concentration of half-maximal effect; nearly all actives have a fitted effect of over 55% in size
#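 Chicken DT40 Tdp1-/- cells stably complemented with human TDP1 were seeded at 400 cells/well in medium containing 20 nM camptothecin, exposed to pin-transferred compounds, and grown at 37 °C for at least 48 hr. Viability was read as ATP luminescence.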
# IL1B secr inh = inflammasome signaling inhibition, IL-1 beta readout | THP-1 LPS/ATP IL-1B secretion, AlphaLISA, 16 h; hits give low values | activity change, % at 57.5 µM | 4.7% of 360,000 active | AID 743279; in the data active = activity change below about -50%; inconclusive = mostly about -30% to -49%
#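 THP-1 cells pretreated 1 hr with compounds (up to 57.5 uM final), then stimulated with LPS (250 ng/mL final) plus ATP (1.25 mM final); secreted IL-1B measured by AlphaLISA after 16 hr, decreased signal indicating inhibition.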
# * marks the source's active call; other numbers are inactive results; ? = inconclusive; nt = not tested or not shown; [ ] = remark or other dose. Unless noted, calls come from the whole dose curve; as a rule, active = well fitted curve in the direction sought with a large enough effect; inconclusive = small, poorly fitted or top-dose-only effect, or another doubt; inactive = no such curve, though single readings can be large; an effect the other way counts as inactive or inconclusive. % is set by controls: 0 for no effect and ±100 for the full control effect.
SMILES,TDP1 block,DT40 TDP1 no CPT,Giardia killer,ELG1 DNA repair,DT40 TDP1 CPT,IL1B secr inh
Nc1nc(SCC(=O)Nc2cccc(C(F)(F)F)c2)n[nH]1,nt,-27%,nt,nt,-14%,nt
O=C(NNC(=O)c1cc(Cl)ccc1O)c1cccc(S(=O)(=O)N2CCOCC2)c1,nt,?,-7,9%,?,45
CCN(CC)CCNS(=O)(=O)c1ccc2c3c(cccc13)C(=O)N2,0%,15µM*,29,-15%,?,-2
C=C1CCC[C@]2(C)C[C@H]3OC(=O)C(CNC(C)CC)[C@H]3CC12 (stereo partly specified),nt,?,11,-4%,?,-96*
Cc1cccc(NC(=S)N/N=C/c2ccc(Cl)c([N+](=O)[O-])c2)c1,1%,?,-1,11%,?,-1
c1ccc(-c2csc3ncnc(NCc4ccccn4)c23)cc1,6%,9.2µM*,3,12µM*,12µM*,41
Cc1cccn2c(=O)c3cc(S(=O)(=O)c4ccccc4)c(=N)n(Cc4ccco4)c3nc12,1%,15%,-18,11%,0%,-18
O=C(NCCN1Cc2ccccc2OC(c2ccsc2)C1)c1cncs1 (stereo unspecified),nt,-93%,nt,nt,-48%[9.04 µM],nt
Cc1ccccc1C(=O)Nc1ccc(C(=O)OCc2cc(=O)n3nc(C(C)C)sc3n2)cc1,9%,-25%,nt,nt,-3%,nt
Cc1ccc2nc(CNC(=O)c3cc(NC(=O)c4ccccc4)cc4ncn(C5CCCC5)c34)cn2c1,nt,-15%,nt,nt,5%,nt
CCN(CC)CCn1c2c(c(SCC(=O)Nc3nc(C)cs3)nc1=O)CCCC2,3%,7%,-9,0%,20%,-13
CCOC(=O)N1CCN(CC(O)COc2ccccc2C(C)C)CC1 (stereo unspecified),6%,?,-11,7%,?,-10
CCC[N+](C)(C)c1ccc(/C=C/c2ccncc2)cc1,nt,0.35µM*,nt,nt,0.35µM*,nt
O=C(Nc1ccccc1Cl)c1cc(C2CCCN(C(=O)c3ccccc3)C2)on1 (stereo unspecified),nt,?,nt,nt,18µM*,-9
CC(NC1CCN(Cc2ccccc2)CC1)c1ccc(F)cc1 (stereo unspecified),nt,?,7,4%,?,?
O=C(CSC1=NCCS1)N1CCN(c2ccc(Cl)cc2)CC1,1%,?,?,-7%,?,-77*
Cc1ccc(CNc2ncnc3onc(C)c23)cc1,3%,15µM*,nt,nt,16µM*,nt
Cc1ccc(OCc2nc3ccccc3n2CCOc2ccc(Cl)cc2)cc1,-3%,18µM*,nt,nt,?,nt
CC(C)c1ccc(NC(=O)CSc2nc(=O)[nH]c3c2CCCC3)cc1,nt,21µM*,-9,-17%,?,12
Cn1c(=O)oc2cc(S(=O)(=O)NC(Cc3ccccc3)C(=O)NCc3ccccc3Cl)ccc21 (stereo unspecified),7%,-13%,nt,nt,-20%,nt
CC[C@H]1C/C=C\Cc2ccccc2[C@H](C(=O)C[C@@H](O)CC(C)=O)OC1=O,0%,-19%,-29,0%,1%,-5
O=C(NC(=S)N1CCCC1)c1ccccc1Cl,2%,20%,-3,0%,0%,9
CCc1nc(N2CCCCC2C(=O)O)c2oc3ccccc3c2n1 (stereo unspecified),0%,-2%,-10,-13%,13%,44
CCC(C)[C@H]1COCCS(=O)(=O)N1Cc1ccc(Cl)cc1Cl (stereo partly specified),nt,?,-7,-2%,?,-3
O=C(NCc1cccnc1)C1CCN(Cc2cc3ccccc3n2Cc2cccc(Cl)c2)CC1,5%,18µM*,nt,nt,?,nt
SMILES,TDP1 block,DT40 TDP1 no CPT,Giardia killer,ELG1 DNA repair,DT40 TDP1 CPT,IL1B secr inh
Cc1cc(F)ccc1S(=O)(=O)Nc1ccccc1C(=O)Nc1ccccc1-c1nc2ccccc2[nH]1,-1%,7.3µM*,-9,?,5.8µM*,-79*
N#Cc1ccc(S(=O)(=O)N2CCN(c3nc(-c4cccs4)nc4ccccc34)CC2)cc1,2%,?,-6,nt,?,nt
Cc1cccc(N2CCN(C(=O)Cn3sc4nc(C)cc(C)c4c3=O)CC2C)c1 (stereo unspecified),9%,4.6µM*,-1,0%,3.7µM*,?
CS(=O)(=O)N1CCC2(CCCN(C(=O)Nc3ccccc3)C2)CC1,nt,4%,nt,nt,0%,nt
Cc1nnc(N/N=C/c2cc(C)n(-c3ccc(F)cc3)c2C)n1N,3%,16µM*,3,26%,13µM*,40
CCC(C)(C)NC(=O)Cn1c(=O)ccc2cc(S(=O)(=O)N3CCC(C)CC3)ccc21,-1%,?,nt,nt,?,nt
COc1ccc(Nc2oc(/C=C/c3ccc(OC)c(OC)c3)nc2C#N)cc1,2%,-3%,nt,nt,19%,nt
COc1ccc(-c2nc(CCl)cs2)cc1,7%,5.8µM*,9,?,8.2µM*,0
Cc1sc2ccccc2[n+]1CCCCBr,nt,5.6µM*,nt,nt,4µM*,nt
CC1=C(C(=O)Nc2cccnc2)C(c2ccc(Cl)cc2)n2nc(SCc3ccccc3)nc2N1 (stereo unspecified),-3%,-8%,nt,nt,-16%,nt
O=S(=O)(c1cccc(-c2nn3c(-c4ccncc4)nnc3s2)c1)N1CCOCC1,1%,nt,nt,0%,nt,nt
COc1ccc(C(=O)Cn2nnc(-c3ccccc3NC(=O)c3ccco3)n2)cc1,0%,8.2µM*,-24,?,?,-11
O=C1CCCCCN1C(=O)c1ccccc1,nt,-8%,10,nt,-9%,9
